A selection: hits, their analogues and other compounds. The true share with any hit is near 21%.
Cycloheximide cs: counter-screen hit for Shiga toxin inhibitors, cycloheximide. 12% of 300,000 active. max response, %. cell reporter, cycloheximide protein synthesis inhibition counterscreen; in the data active = max response mostly above about 13%, no sharp cut-off; inactive = mostly below about 14%; note: read at 38.3 µM for the half of the compounds with a filed dose; 0% is about no effect
NS1 function inh: blocks influenza NS1 protein function | Potency, µM (doses to about 46.1 µM), for the others: top-dose activity, positive = more growth | 0.4% of 270,000 active | AID 2326; calls by dose curve; note: potency is the fitted concentration of half-maximal effect; actives are rising curves; nearly all actives have a fitted effect of over 50% in size
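Recovery from NS1-induced slow growth read by OD600 in budding yeast switched to galactose assay medium (pH 6.0, -URA) at 1:100 dilution. Compound 23 nl per well; the matching strain lacking NS1 serves as control.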
Shiga inhibitor: inhibitors of Shiga toxin in Vero cells | 9.2% of 290,000 active | inhibition, % at 38.7 µM | Vero cells, Shiga toxin protein synthesis inhibition reporter | AID 2315; in the data active = inhibition mostly above about 28%, no sharp cut-off; inactive = mostly below about 43%; note: 0% is about no effect
Pf growth 96h: P. falciparum growth inhibition at 96 hours | AID 504834 | Potency, µM (top dose mostly 28.7 µM), for the others: top-dose activity change, negative = inhibition, most hits filed as inhibitors | P. falciparum luciferase reporter growth, 96 h | 6.9% of 320,000 active; note: potency is the fitted concentration of half-maximal effect; % is set by controls: 0 for no effect and ±100 for the full control effect
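Readout is luminescence from an integrated firefly luciferase in P. falciparum. Red cells, 2% hematocrit and 0.05% parasitemia final, were cultured with compound through two parasite generations (96 hours) at 37 C, 5% CO2.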
Pf growth 48h: P. falciparum growth inhibition at 48 hours (one generation) | 5.9% of 310,000 active | AID 504832 | P. falciparum luciferase growth in erythrocytes, 48 h | Potency, µM (doses to about 28.7 µM), inactives show at the highest dose activity change, negative = inhibition, hits mostly inhibitors; note: potency is the fitted concentration of half-maximal effect; % is set by controls: 0 for no effect and ±100 for the full control effect
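First compound was added to culture medium, then infected red cells at 0.1% parasitemia and 2% hematocrit (final). After incubation at 37 C under 5% CO2, luciferase detection reagent was dispensed and light output recorded.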
Numbers without * were called inactive; ? = inconclusive; · = no result given; [ ] = dose if it differs, or a comment. Unless noted, calls come from the whole dose curve; as a rule, active = well fitted inhibition curve with a large enough effect; inconclusive = small, poorly fitted or top-dose-only effect, or another doubt; inactive = no such curve, though single readings can be large or run the other way.

SMILES	Cycloheximide cs	NS1 function inh	Shiga inhibitor	Pf growth 96h	Pf growth 48h
CC1Oc2ccccc2N(CC(=O)NC2CCCC2)C1=O (centres undefined)	-2	9%	-6	19%	14%
COC(/C=C/Nc1ccc(Br)cc1)=C(C#N)C#N	2	8%	-4	36%	4%
NNC(=O)c1c(O)c2cccc3c2n(c1=O)CCC3	-1	8%	-7	2%	0%
Cc1cc(C(=O)N/N=C/c2sccc2C)no1	27*	1%	43*	43%	61%
Cc1cc(C)n(CC(O)COCc2ccccc2)n1 (centres undefined)	-2	3%	23	12µM*	6%
Cc1ccc(C)c(Nc2cc(C)nc3ncnn23)c1	-3	7%	·	?	100%
c1ccc(C2=NN(c3ccccc3)CC2)cc1	61*	-5%	114*	137%	148%
N#Cc1ccccc1Cn1cc(/C=C/[N+](=O)[O-])c2ccccc21	-11	-5%	-21	21%	9.3µM*
c1ccc(-c2ccc(-c3n(-c4ccccn4)c4ccccc4[n+]3-c3ccccn3)cc2)cc1	13	·	-3	15µM*	?
NC(=O)C1CCN(c2ncnc3c(-c4ccccc4)nsc23)CC1	50*	-14%	51*	43%	76%
Cc1ccc(NC(=O)c2ccc(NCCc3ccccc3)c([N+](=O)[O-])c2)cc1F	-1	-13%	-9	8.3µM*	0%
CCCCCCNC(=O)N[C@H](C(=O)NCCC[C@H]1CN2C(=NC[C@H]2C)N1CCC(c1ccccc1)c1ccccc1)C(C)O (some centres undefined)	-6	-83%	-8	2.9µM*	9.3µM*
COc1ccc(CCNC(=O)c2ccccc2SC)cc1	3	-5%	-3	-27%	-13%
Clc1cccc(CN2CCSCC2)c1Cl	9	19%	11	-93%	0%
O=C(Oc1ccccc1)c1ccc(NC(=O)c2ccco2)cc1	53*	-7%	100*	17%	?
COc1cc(/C=N\Nc2cc(=O)n(C)c(=O)n2C)ccc1O	7	-22%	4	14%	17%
CC1CN(C(=O)c2cc3cc(F)ccc3[nH]2)CC(C)O1 (centres undefined)	-1	-1%	-3	?	?
CCCCNc1nnc(SCC(=O)N2CCN(S(=O)(=O)c3ccc4ccccc4c3)CC2)s1	12	-1%	-7	5.2µM*	·
CC(=O)Nc1ccn(C2CC3OCC(NC(=O)C(NC(=O)OC(C)(C)C)C(C)OCc4ccccc4)C3O2)c(=O)n1 (centres undefined)	4	·	32	·	·
CCOC(=O)N1CCc2c(sc3c2c(=O)n(-c2ccc(CC)cc2)c(=O)n3CC(=O)NCC2CCCO2)C1 (centres undefined)	1	22%	9	?	5.2µM*
CCN(C(=O)c1cccc(Br)c1)c1ccccc1	1	-12%	-5	-30%	-23%
CC(C)OC(=O)n1c(=S)oc2ccccc21	44*	-115%	68*	7%	·
CCCCOC(=O)NS(=O)(=O)c1sc(CC(C)C)cc1-c1ccc(Cn2c(CC)nc3c(C)cc(C)nc32)cc1	·	?	·	?	15µM*
COc1ccc(CC(=O)OCC(=O)c2c[nH]c3ccccc23)cc1	·	·	·	-112%	8.3µM*
Cc1csc(NC(=O)CSc2ccccc2F)n1	37*	·	84*	7%	136%
SMILES	Cycloheximide cs	NS1 function inh	Shiga inhibitor	Pf growth 96h	Pf growth 48h
COc1cc(C(=O)OCC(=O)N2CCCC2)cc(OC)c1OC	8	-5%	43	·	16%
CC(Oc1ccccc1)C(=O)Nc1ccc(C(N)=O)cc1 (centres undefined)	10	-21%	1	45%	5%
Cc1cc(C)c2c(CN3CCN(CCO)CC3)cc(=O)oc2c1	72*	4%	57*	7%	?
COc1ccc(CCNC(=O)c2cc(-c3ccccc3O)n[nH]2)cc1OC	5	4%	3	3%[5.75 µM]	13µM*
Cc1cccn2c(=O)c3cc(C(=O)NCCCN4CCOCC4)n(C)c3nc12	-2	-2%	-8	15%	-7%
Cc1cc(NC(=O)COC(=O)C2CC2)ccc1Br	·	·	·	-2%	-7%
COc1ccc(NC(=O)c2cc(C)nn2-c2ccccc2)cc1	37*	-3%	58*	16%	-1%[0.00184 µM]
Cc1ccc(SCCC(=O)Nc2ccccc2Br)cc1	16*	-6%	56*	1%	14%
CCc1nc2ccccc2c(C(=O)OCC(=O)NC(=O)c2cccn2C)c1C	0	-1%	-7	-4%	-25%
CCCc1cc(=O)[nH]c(NCc2ccc(Cl)cc2)n1	-3	9%	-13	16%	-26%
CCOCc1nnc(NC(=O)CS(=O)(=O)c2ccc(C)cc2)s1	-5	4%	-5	36%	41%
CN(/N=C/c1ccncc1)c1cnc2ccccc2n1	48*	·	75*	?	0%
CSc1ncc(C(=O)Nc2cccnc2)c(C(F)(F)F)n1	-7	2%	-7	2%	-20%
CCCc1nn(C)c(C(=O)Nc2ccc(Cl)cc2)c1Cl	25*	-5%	43	2%	11%
Cn1c(=O)n(C)c2cc(NC(=O)CCc3ccccc3)c(Br)cc21	-3	12%	6	?	-17%
COc1cccc(NC(=O)c2cc(CN3C(=O)c4ccccc4C3=O)ccc2OC)c1	-3	0%	-10	-28%	21%
Cc1cc(F)ccc1Oc1cc(NN2CCCCC2)c([N+](=O)[O-])cc1[N+](=O)[O-]	-2	1%	-7	?	17%
Clc1ccccc1-c1nc2ccccc2c2nc3ccccc3n12	4	-5%	-2	-5%	-56%
COCCn1c(SCC(=O)Nc2cccc(OC)c2)nnc1-c1ccc(Cl)cc1	-2	-3%	-8	·	-20%
O=c1[nH]c2ccccc2nc1/C=C(\O)c1cccs1	42*	-32%	109*	104%	99%
CCCCOc1ccc2c(c1)/C(=C(\C(Cl)=C(Cl)Cl)[N+](=O)[O-])N2	-1	·	2	7%	?
Cc1[nH]c2ccc(C(=O)NCCCN3CCN(C)CC3)cc2c1C	-4	-5%	9	12µM*	-14%
Cc1ccccc1NC(=O)C1Cc2ccccc2CN1C(=O)c1ccco1 (centres undefined)	45*	8%	77*	-27%	-22%
CCOC(=O)c1ccc2nc(C)c(CCC(C)=O)c(Cl)c2c1	39*	-20%	93*	80%	60%
CNC(=O)c1cc(C(=O)c2ccccc2Br)c[nH]1	7	-6%	7	22%	24%
SMILES	Cycloheximide cs	NS1 function inh	Shiga inhibitor	Pf growth 96h	Pf growth 48h
Cc1ccc(C(=O)N2CCN(c3ccccc3O)CC2)cc1S(=O)(=O)N1CCCCC1	·	·	·	-103%	13µM*
CCOc1ccc(N(CC(=O)Nc2cccc(N(C)S(C)(=O)=O)c2)S(=O)(=O)c2ccccc2)cc1	-4	?	-7	?	?
CCCCOc1ccc(OCCNC(=O)c2ccco2)cc1	20	-16%	57*	?	9.3µM*
OC[C@H]1O[C@@H]2O[C@H]3[C@H](O)[C@@H](O)[C@@H](O[C@H]4[C@H](O)[C@@H](O)[C@@H](O[C@H]5[C@H](O)[C@@H](O)[C@@H](O[C@H]6[C@H](O)[C@@H](O)[C@@H](O[C@H]7[C@H](O)[C@@H](O)[C@@H](O[C@H]8[C@H](O)[C@@H](O)[C@@H](O[C@H]1[C@H](O)[C@H]2O)O[C@@H]8CO)O[C@@H]7CO)O[C@@H]6CO)O[C@@H]5CO)O[C@@H]4CO)O[C@@H]3CO	·	·	·	2%	1%
CC[n+]1c(C)cc(C)n1-c1ccccc1	-6	·	-9	8.3µM*	?
O=C(Cn1nc(C(F)F)cc1C(F)F)N/N=C/c1ccc2c(c1)OCO2	-4	8%	-10	89%	33%

Screening data deposited in PubChem BioAssay by National Center for Advancing Translational Sciences (NCATS).
